Assay results taken from PubChem BioAssay (Tox21).
Several values for one entry are separate records, joined by “and”; a condition that tells them apart may be missing. Identical values can stand only once. Inconclusive results are not listed. Entries that show only a call come without a potency. A structure can be active in one record and inactive in another. Activity calls are given as the source filed them. Unless noted, calls come from the whole dose curve; as a rule, active = well fitted curve in the direction sought with a large enough effect in the repeat runs; inconclusive = weak or mixed curves; inactive = no such curve, though single readings can be large; an effect the other way counts as inactive or inconclusive.

What was measured:
[1] = qHTS assay to identify small molecule agonists of the vitamin D receptor (VDR) signaling pathway - cell viability counter screen (AID 743224); note: nearly all actives have a fitted effect of over 50% in size; note: potency is the fitted concentration of half-maximal effect
How it was run: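 Here cell health was gauged by luminescent ATP detection (CellTiter-Glo, 30 min RT) in VDR-bla cells that had been incubated with test compounds for 16 h at 37C and 5% CO2.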

[2] = qHTS assay to identify small molecule agonists of the NFkB signaling pathway - cell viability counter screen (AID 1159515; calls by dose curve; note: series mostly up to about 61 µM; nearly all actives have a fitted effect of over 55% in size)
How it was run: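 5 hr compound treatment of NFkB-bla ME-180 cells (2,000/well, seeded overnight beforehand), followed by reporter substrate for 1.5 hr. CellTiter-Glo added afterward; luminescence after 30 min RT.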

[3] = qHTS assay to identify small molecule agonists of the endoplasmic reticulum stress response signaling pathway (AID 1159516; active = well fitted activation curve with a large enough effect in the signal ratio in the repeat runs, not every such curve was filed as active; the % refers to the signal ratio)
How it was run: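 Reporter HeLa cells (ESRE-beta-lactamase) underwent 5 hr compound incubation at 37 C and 5% CO2 in quantitative HTS format. Detection followed 2 hr of FRET substrate loading at room temperature.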

[4] = qHTS assay to identify small molecule agonists of the endoplasmic reticulum stress response signaling pathway - cell viability counter screen (AID 1159517; calls by dose curve; note: nearly all actives have a fitted effect of over 50% in size; note: potency is the fitted concentration of half-maximal effect)
How it was run: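 HeLa cells carrying an ESRE-driven beta-lactamase reporter receive compound for 5 hr at 37 C. Cell viability is then gauged with CellTiter-Glo by luminescence, 30 min at room temperature.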

[5] = qHTS assay to identify small molecule antagonists of the retinoid-related orphan receptor gamma (ROR-gamma) signaling pathway - cell viability counter screen (AID 1159520); note: nearly all actives have a fitted effect of over 50% in size; note: potency is the fitted concentration of half-maximal effect
How it was run: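 Cytotoxicity was read from cellular ATP (CellTiter-Glo luminescence) after 16 hr at 37 C with 1 uM doxycycline induction. The inducer was added 2 hr after compound transfer to Tet-on ROR gamma CHO cells.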

[6] = target: Nuclear receptor ROR-gamma (Homo sapiens) (UniProt P51449); assay: qHTS assay to identify small molecule antagonists of the retinoid-related orphan receptor gamma (ROR-gamma) signaling pathway (AID 1159521; note: nearly all actives have a fitted effect of over 50% in size; note: potency is the fitted concentration of half-maximal effect)
How it was run: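 Inducible-expression reporter assay: doxycycline (1 uM final) switched on RORγ in CHO cells bearing a ROR response element-luciferase construct, with test compounds present from 2 h beforehand. Decreased luminescence after 16 h defined antagonist activity.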

[7] = qHTS assay to identify small molecule agonists of the AP-1 signaling pathway - cell viability counter screen (AID 1159525; calls by dose curve; note: nearly all actives have a fitted effect of over 55% in size)
How it was run: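 Luminescent ATP readout (Cell Titer Glo, 30 min RT), normalised to DMSO and tetra n-octyl ammonium bromide controls. Cells were ME-180 AP-1-bla in 0.5% dialyzed FBS Opti-MEM, with a 5 h, 37 °C compound exposure.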

[8] = qHTS assay to identify small molecule agonists of the AP-1 signaling pathway (AID 1159526; calls by dose curve)
[9] = target: Retinoic acid receptor RXR-alpha (Homo sapiens) (UniProt P19793); assay: qHTS assay to identify small molecule agonists of the RXR signaling pathway (AID 1159527; calls by dose curve; note: nearly all actives have a fitted effect of over 35% in size; note: potency is the fitted concentration of half-maximal effect)
Retinoic acid receptor RXR-alpha (Homo sapiens), sequence (P19793 whole entry, looked up): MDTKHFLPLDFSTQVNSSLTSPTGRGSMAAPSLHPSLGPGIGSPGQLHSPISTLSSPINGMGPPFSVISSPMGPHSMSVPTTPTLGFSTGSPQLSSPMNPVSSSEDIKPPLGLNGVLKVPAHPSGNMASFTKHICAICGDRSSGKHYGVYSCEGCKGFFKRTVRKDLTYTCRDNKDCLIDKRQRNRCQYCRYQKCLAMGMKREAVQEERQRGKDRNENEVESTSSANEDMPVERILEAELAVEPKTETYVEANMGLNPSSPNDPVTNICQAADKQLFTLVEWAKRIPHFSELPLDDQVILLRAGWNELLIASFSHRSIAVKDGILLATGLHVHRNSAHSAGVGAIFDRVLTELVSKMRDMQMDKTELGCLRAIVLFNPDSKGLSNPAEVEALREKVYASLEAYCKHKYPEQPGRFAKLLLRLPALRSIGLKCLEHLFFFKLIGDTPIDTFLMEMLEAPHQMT
How it was run: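 Compounds in DMSO were added to RXR-alpha-UAS-bla HEK 293T cells kept in 2% charcoal-stripped serum, and incubated 16 hr at 37 C with 5% CO2. Reporter signal came from a 2 hr B/G FRET substrate step.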

[10] = qHTS assay to identify small molecule agonists of the RXR signaling pathway - cell viability counter screen (AID 1159529)
How it was run: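 Counter screen: CellTiter-Glo luminescence. Cells: RXR-alpha-UAS-bla HEK 293T. Medium: 2% charcoal-stripped FBS. Treatment: 16 h, 37 C. Reagent incubation: 30 min, RT.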

[11] = qHTS assay to identify small molecule antagonists of the retinoid acid receptor (RAR) signaling pathway - cell viability counter screen (AID 1159551); note: nearly all actives have a fitted effect of over 35% in size
How it was run: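 Seed C3RL4 cells; next day add compound, then retinol to 1 uM final; incubate 6 h at 37 C; add CellTiter-Glo; read luminescence after 30 min at RT.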

[12] = qHTS assay to identify small molecule antagonists of the estrogen related receptor (ERR) signaling pathway from Tox21 library - cell viability counter screen (AID 1224834); note: nearly all actives have a fitted effect of over 30% in size
How it was run: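 CellTiter-Fluor fluorescence measured; ERR cells; 17.5 h compound incubation at 37 C; 30 min reagent step.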

[13] = qHTS assay to identify small molecule antagonists of the vitamin D receptor (VDR) signaling pathway - cell viability counter screen (AID 743225); note: nearly all actives have a fitted effect of over 50% in size
How it was run: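 Same-well multiplex: following 16 h treatment of HEK 293T cells carrying a UAS-driven beta-lactamase reporter with compound and agonist (3 nM final), and a 2 h FRET substrate step, CellTiter-Glo was added and luminescence read after 30 min.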

[14] = qHTS assay to identify small molecule antagonists of the retinoic acid receptor (RAR) signaling pathway (AID 1159552; note: nearly all actives have a fitted effect of over 50% in size; note: potency is the fitted concentration of half-maximal effect)
How it was run: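 Antagonism of retinol-induced RARE reporter activity was measured in C3RL4 cells. Exposure to compounds and 1 uM final retinol lasted 6 hr at 37 C, with luminescence as endpoint.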

[15] = qHTS assay to identify small molecule agonists of the retinoic acid receptor (RAR) signaling pathway (AID 1159553)
How it was run: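 Activation of retinol signaling was monitored via a RARE luciferase reporter in C3RL4 cells. After 6 hr compound treatment at 37 C, detection reagent was added for 30 min at room temperature before luminescence reading.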

[16] = qHTS assay to identify small molecule antagonists of the estrogen related receptor (ERR) signaling pathway (AID 1224819)
How it was run: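 qHTS in ERR cells, 2,000/well, 1536 format. Cpd (DMSO) added after 6 h settle, 18 h 37 C. One-Glo luminescence, 30 min RT.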

[17] = qHTS assay to identify small molecule agonists of the estrogen related receptor (ERR) signaling pathway (AID 1224820)
How it was run: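 Cells: ERR line from NTP, 2,000/well. Pre-incubation 6 h, 37 C/5% CO2. Compound (DMSO) pin transfer, 18 h 37 C. One-Glo, 30 min RT, luminescence.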

[18] = system: estrogen-related receptor alpha (ERRalpha) with PGC-1alpha coactivator, human; assay: qHTS assay to identify small molecule antagonists of the estrogen related receptor signaling pathway with the pleiotropic PPARgamma coactivator (PGC) (AID 1224821; calls by dose curve)
How it was run: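 Luminescent read-out (One-Glo, 30 min at room temperature) following 18 h treatment of PGC/ERR cells at 37 C with compounds delivered in DMSO. Cells had settled 6 h at 37 C/5% CO2 before dosing.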

[19] = qHTS assay to identify small molecule antagonists of the estrogen related receptor signaling pathway with the pleiotropic PPARgamma coactivator (PGC) cell viability counter screen (AID 1224822;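 note: series mostly up to about 46 µM; viability read after 17.5 h compound exposure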)
How it was run: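 Compounds in DMSO, with positive and negative controls, were applied to PGC/ERR cells (2,000/well) and left 17.5 h at 37 C before CellTiter-Fluor detection.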

[20] = qHTS assay to identify small molecule agonists of the estrogen related receptor signaling pathway with the pleiotropic PPARgamma coactivator (PGC) (AID 1224823)
How it was run: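 Steps: plate PGC/ERR cells at 2,000 cells/well; incubate 6 h, 37 C/5% CO2; pin-transfer compounds (DMSO); incubate 18 h, 37 C; add One-Glo; 30 min RT; read luminescence.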

Compound	Potency [1]	Potency [2]	outcome [3]	Potency [4]	Potency [5]	Potency [6]	Potency [7]	Potency [8]	Potency [9]	Potency [10]	Potency [11]	Potency [12]	Potency [13]	Potency [14]	Potency [15]	Potency [16]	outcome [17]	Potency [18]	Potency [19]	outcome [20]
O=C(Cl)c1cccc(C(=O)Cl)c1	inactive	inactive	inactive	inactive	inactive	inactive	inactive	inactive	inactive	inactive	inactive	inactive	–	–	–	–	–	–	–	–
C=CC(=O)OCCCCCCCC	inactive	inactive	inactive	inactive	inactive	inactive	inactive	inactive	inactive	inactive	inactive	inactive	inactive	inactive	inactive	–	–	–	–	–
CC1COC(=O)O1 (stereo not drawn)	inactive	inactive	inactive	inactive	inactive	inactive	inactive	inactive	inactive	inactive	inactive	inactive	–	–	–	–	–	–	–	–
CNC1(C)C2CCC(C2)C1(C)C (stereo not drawn)	–	inactive	inactive	inactive	inactive	inactive	inactive	inactive	inactive	inactive	inactive	inactive	inactive	inactive	–	inactive	inactive	inactive	inactive	inactive
C/C=C/c1ccc(OCC)c(O)c1	inactive	inactive	inactive	inactive	inactive	inactive	inactive	inactive	inactive	inactive	inactive	inactive	–	inactive	–	–	–	–	–	–
COc1nc(C)nc(Cl)c1NC1=NCCN1	inactive	inactive	inactive	inactive	inactive	inactive	inactive	inactive	inactive	inactive	inactive	–	inactive	inactive	–	–	–	–	inactive	–
CC1=C(C=O)C(C)(C)CC=C1	inactive	inactive	inactive	inactive	inactive	inactive	inactive	inactive	inactive	inactive	inactive	inactive	inactive	inactive	inactive	–	–	–	–	–
C=CS(=O)(=O)O	inactive	inactive	inactive	inactive	inactive	inactive	inactive	inactive	inactive	inactive	inactive	inactive	inactive	inactive	inactive	–	–	–	–	–
Cc1ccnc2c1NC(=O)c1cccnc1N2C1CC1	inactive	inactive	inactive	inactive	inactive	inactive	inactive	inactive	11.4 µM (active) and inactive	inactive	inactive	inactive	inactive	inactive	inactive	–	–	–	–	–
CC(C)(C)c1ccccc1	inactive	inactive	inactive	inactive	inactive	inactive	inactive	inactive	inactive	inactive	inactive	inactive	inactive	inactive	–	–	–	–	–	–
CC(=O)Nc1ccc(C(=O)CCl)cc1	inactive and 54.9 µM (active)	inactive	inactive	inactive and 27.5 µM (active)	inactive and 13.7 µM (active)	inactive and 13.7 µM (active)	inactive	inactive	11 µM (active)	inactive	inactive	inactive	inactive	inactive and 48.6 µM (active)	inactive	–	–	–	–	–
N[C@@H]1CONC1=O	inactive	inactive	inactive	inactive	inactive	inactive	inactive	inactive	inactive	–	inactive	–	inactive	inactive	inactive	inactive	inactive	inactive	inactive	inactive
O=C(O)c1cccc(C(=O)O)c1	inactive	inactive	inactive	inactive	inactive	inactive	inactive	inactive	inactive	inactive	inactive	inactive	–	inactive	–	–	–	–	–	–
CCN1CCCC1CNC(=O)c1cc(S(=O)(=O)CC)c(N)cc1OC (stereo not drawn)	inactive	inactive	inactive	inactive	inactive	inactive	inactive	inactive	inactive	inactive	inactive	inactive	inactive	inactive	inactive	inactive	inactive	inactive	inactive	inactive
CCC(C)(Oc1ccc(C2(c3ccc(OC(C)(CC)C(=O)O)cc3)CCCCC2)cc1)C(=O)O (stereo not drawn)	inactive	inactive	inactive	inactive	inactive	inactive	inactive	inactive	inactive	inactive	inactive	–	inactive	inactive	inactive	–	–	–	–	–
C#CC(C)(CC)OC(=O)c1ccccc1C(=O)O (stereo not drawn)	inactive	inactive	inactive	inactive	inactive	inactive	inactive	inactive	inactive	inactive	inactive	inactive	inactive	inactive	inactive	–	–	–	–	–
